Data as given in PubChem BioAssay AID2289 (National Center for Advancing Translational Sciences (NCATS), 2010).
Out of some 340,000 compounds screened, about 3,300 (0.97%) were called active. About 9% were inconclusive and are not listed. Calls follow the shape of the dose curve; as a rule, active = well fitted inhibition curve with a large enough effect; inconclusive = small, poorly fitted or top-dose-only effect, or effect the other way; inactive = flat fitted curve, though single readings scatter. Some of the results follow.

test: qHTS Assay for Modulators of miRNAs and/or Inhibitors of miR-21; conditions: HeLa miR-21-FLuc reporter, luciferase luminescence, 48 h; actives lower the signal; also: nearly all actives have a fitted effect of over 55% in size
Summary of the method: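 HeLa miR-21-FLuc reporter line, endogenous miR-21; 2000 cells/well in DMEM/10% FBS; compound titration up to ~40uM final, 48 h, 37 degree Celsius; luciferase detection reagent, 15 min lysis, CCD luminescence.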
Potency is read from the fitted curve at half-maximal effect.

Potency, active:
Fc1cccc(/C=N/Nc2ncnc3nc[nH]c23)c1 1.65 µM, Cc1nn(-c2ccccc2)c(Cl)c1/C=N/NC(=O)c1ccnn1C 5.21 µM, CN(C)S(=O)(=O)Oc1cccc(C(=O)Nc2ccccc2Cl)c1 8.26 µM, CN(C(=O)c1cc(-c2ccccc2)on1)C1CCCCC1 2.07 µM, Cc1nn(-c2ccccc2)c(Cl)c1/C=N/NC(=O)c1ccc(NS(=O)(=O)c2cccs2)cc1 4.14 µM, O=C(NC1CCCC1)c1cc(-c2cccc(Cl)c2)on1 4.65 µM, Cc1ccc(OCCCSc2ncccn2)cc1C 14.7 µM, COc1ccc(CC(=O)Nc2cc3oc4ccccc4c3cc2OC)cc1 14.7 µM, Cn1c(C(=O)NC2CCCCC2)cc2sccc21 6.56 µM, Cc1ccc2cc(NC(=O)c3ccccc3C)ccc2n1 5.85 µM, Cc1cc(NC(=S)Nc2ccc(C)c(Cl)c2)n[nH]1 7.36 µM, O=C(NC1CCCCC1)c1cc(-c2cccs2)on1 2.93 µM, Cc1cc(C)n2ncc(C(=O)NCCc3ccccc3)c2n1 18.5 µM, O=C(c1cc(-c2cccc(Cl)c2)on1)N1CCCCCC1 4.65 µM, COCCCNC(=O)c1ccc(NC(=O)c2nsc3ccccc23)cc1 3.69 µM, O=[N+]([O-])c1ccccc1CSc1nc2ccccc2o1 14.7 µM, CCOC(=O)c1c(N)sc(C(=O)OCCOC)c1C 18.5 µM, O=C(O)c1ccc(N/N=C/c2ccnc3ccccc23)cc1 3.69 µM, Cc1cccc(OCCn2nnc3sc4c(c3c2=O)CCCC4)c1 18.5 µM, Cc1cccnc1Nc1nc(-c2ccc(O)c(O)c2)cs1 4.65 µM, N/C(=N\OC(=O)COc1ccc(Br)cc1Cl)c1ccncc1 0.927 µM, Cc1cc(C(=O)N/N=C/c2ccccc2)c(C)o1 6.56 µM, O=c1c2ccccc2nnn1COc1cccc(Cl)c1 13.1 µM, CC(C)Sc1nc(N)nc(-c2cccs2)c1C#N 2.93 µM, CCCCC(=O)Nc1sc2c(c1C(N)=O)CCC2 11.7 µM, Cc1ccc2cc(CCNC(=O)c3ccco3)c(=O)[nH]c2c1 5.85 µM, COc1ccc(-c2cn3cc(Cl)ccc3n2)cc1OC 13.1 µM, CCCCc1ccc(NC(=O)C2CCCO2)cc1 (configuration not stated) 1.85 µM, O=C(Nc1nnc(-c2ccccc2F)s1)C1CCCO1 (configuration not stated) 1.85 µM, Nc1c(C(=O)C2CC2)sc2nc3c(cc12)CCC3 1.85 µM, CC(C)C(=O)Nc1ccc(NC(=O)c2cc3ccccc3o2)cc1 11.2 µM, CCOC(=O)c1sc(-c2ccccc2)cc1N 3.98 µM, O=C(N/N=C/c1cccs1)c1c[nH]c2ccccc12 7.36 µM, NC(=O)c1sc2nc(-c3ccccc3)ccc2c1N 1.85 µM, O=C(Cc1ccccc1[N+](=O)[O-])NCc1ccc2c(c1)OCO2 10.4 µM, O=C(O)c1cccc(N/N=C/c2cccc3ccccc23)c1 0.0826 µM, CCC(=O)Nc1ccc(-c2ccc(N3CCCCC3)nn2)cc1 4.14 µM, CC(C)(C)n1cnc2cc(NCc3ccc(Br)cc3)ccc21 4.14 µM, N/C(Cc1cccc2ccccc12)=N\OC(=O)Cc1cccs1 11.7 µM, CCCNC(=O)/C=C/c1ccc(C(C)C)cc1 16.5 µM, COC(=O)CSc1nc2cc(OC)ccc2cc1C#N 0.233 µM, c1ccc(Cn2nc(-c3ccccc3)nc2-c2ccccc2)cc1 16.5 µM, Cn1cc([N+](=O)[O-])c(C(=O)Nc2ccc3nc(-c4ccccc4)[nH]c3c2)n1 14.7 µM, O=C(O)c1cc(N/N=C/c2cccs2)ccc1Cl 1.85 µM, CCCCN1CCc2c([nH]c3ccc(C)cc23)C1=O 0.826 µM, O=C(CC1Sc2ccccc2NC1=O)c1ccc(Br)cc1 (configuration not stated) 8.26 µM, Cc1csc2ncc(C(=O)NCCc3ccccc3)c(=O)n12 16.5 µM, COc1ccc(CNC(=O)CSCc2ccccc2Cl)cc1 13.1 µM, COCCCNC(=S)N/N=C/c1ccc(N(C)C)cc1Cl 5.85 µM, CC1CCCCN1c1nc(-c2ccc(C(C)(C)C)cc2)nc2ccccc12 (configuration not stated) 0.585 µM, Cc1noc(NS(=O)(=O)c2ccc(N/C=C/C(=O)c3ccc4c(c3)OCO4)cc2)c1C 9.27 µM, O=C(Nc1ccc(N2CCOCC2)c(Cl)c1)C1CCCCC1 16.5 µM, CCCCC#Cc1ccc2c(c1)COc1c3ccccc3nn1-2 2.07 µM, COC(=O)c1ccc(Cn2nnc3sc4c(c3c2=O)CCCC4)cc1 6.56 µM, CN1CCN(C(=S)c2ccc(-c3cccc(Cl)c3Cl)o2)CC1 5.21 µM, Cc1ccc(OC(=O)COc2ccccc2C)c(-n2nc3ccccc3n2)c1 4.14 µM, Cc1cc(C(=O)N/N=C/c2c(C)nn(-c3ccccc3)c2C)n[nH]1 14.7 µM, O=C(Nc1ccc(Cl)cc1Cl)c1ccc2ncsc2c1 2.33 µM, CC(=O)Oc1ccc(C(=O)[C@H]2[C@H]3C(=O)N(c4ccc5ccccc5c4)C(=O)[C@H]3[C@@H]3C=CC=NN32)cc1 6.56 µM, Cc1ccc(C)c(NC(=O)c2cc(-c3cc(C)ccc3O)n[nH]2)c1 5.21 µM, CN(C)CCCNc1cc(C(C)(C)C)nc2c(-c3ccccc3)cnn12 2.93 µM, COc1cc(CNc2ccc(NC(C)=O)cc2)ccc1OCc1ccccc1C 7.36 µM, CCCC(=O)N(CCN1CCOCC1)c1nc2cc(C)c(C)cc2s1 2.33 µM, O=C(OCc1csc(-c2ccccc2)n1)c1ccc(O)cc1 14.7 µM, O=C(NC(=S)Nc1nc2ccccc2s1)c1ccco1 1.17 µM, Clc1ccc2c(c1)[C@H]1OCC[C@H]1[C@@H](c1ccco1)N2 5.85 µM, CCC(=O)c1ccc(OCc2ccccc2)c(OC)c1 6.56 µM, CCCNC(=O)c1cccc(COc2ccccc2OC)c1 2.07 µM, COc1ccccc1OCCNC(=O)c1ccc(Br)cc1 16.5 µM, COc1ccccc1OCCNC(=O)c1ccc2c(c1)CCC2 5.85 µM, Cc1ccc(OCCNC(=O)c2ccc(C)cc2)cc1 14.7 µM, Clc1cccc(Cl)c1Cn1ccc(C2CC2)n1 10.4 µM, O=C(NCc1ccccc1)c1c[nH]c2cc3c(cc2c1=O)OCCO3 2.33 µM, Cc1ccc(N/C=C/c2onc(C)c2[N+](=O)[O-])cc1 0.185 µM, Cc1cc(O)ccc1N/C=C/c1onc(C)c1[N+](=O)[O-] 1.04 µM, Oc1ccccc1N1CCN(c2ccc3ccccc3n2)CC1 0.826 µM, O=C(c1ccc2ccccc2n1)N1CCN(c2ccccc2Cl)CC1 16.5 µM, CN(C)c1cnn(-c2ccccc2)c(=O)c1Cl 14.7 µM, CC(=O)Nc1ccc(OCC(O)Cn2ccnc2)cc1 (configuration not stated) 16.5 µM, COc1ccc(-c2cnc3ccccc3n2)cc1NC(=O)CNC(=O)c1ccccc1 6.56 µM, CCOC(=O)c1ccc2c(c1)NCc1cccc(OC)c1O2 3.29 µM, CCN(CC)c1ccc(/C=N/N2CCOCC2)c(O)c1 2.93 µM, COc1cccc(NC(=S)Nc2cc(C)cc(C)n2)c1 4.65 µM, CSc1ccc(NC(=O)Nc2cc(C)ccn2)cc1 0.104 µM, Cc1ccc(NC(=O)Nc2cccc(C)n2)cc1 2.07 µM, Cc1cccc(NC(=O)Nc2cc(C)cc(C)n2)c1 0.736 µM, Cc1cc(C)nc(NC(=O)/C=C/c2ccccc2Cl)c1 2.07 µM, CC(NC(=O)c1ccccc1NC(=O)c1ccco1)C(=O)O (configuration not stated) 6.56 µM, Nc1nc(-c2ccc3ccccc3c2)cs1 1.65 µM, CN(C)/C=N/c1nc(-c2ccc3ccccc3c2)cs1 1.31 µM, COc1ccc(-c2csc(N)n2)cc1F 9.27 µM, COc1ccc(-c2cn3cccc(C)c3n2)cc1F 0.927 µM, COc1ccc(/C=C/C(=O)Nc2ccccc2)cc1OC 4.14 µM, CCOC(=O)c1ccc(OS(=O)(=O)c2ccccc2)c(OC)c1 1.31 µM, COc1ccc(NC(=O)/C=C/c2ccccc2)cn1 1.65 µM, COc1ccccc1NC(=S)N/N=C/c1ccc(O)cc1 0.736 µM, CCN(CC)c1ccc(/C=N/NC(=O)Nc2ccccc2)cc1 4.14 µM, COc1cc(/C=N/NC(=O)Nc2ccccc2)ccc1OC(C)=O 8.26 µM, Cc1cccc(/C(N)=N/OC(=O)c2ccc(F)cc2)c1 4.65 µM, COc1ccc(/C=C/C(=O)O/N=C(\N)c2ccccc2)cc1OC 5.85 µM, COc1ccc(C(=O)O/N=C(\N)c2cccc(C)c2)cc1OC 8.26 µM, O=C(/C=C/c1ccccc1)Nc1cccnc1Cl 1.85 µM, COc1ccc2c(c1)CC/C2=N\OC(=O)c1cccc(C)c1 4.14 µM, CCCCCC(=O)N/N=C/c1ccc(N(C)C)cc1 13.1 µM, CC(=O)Oc1ccc(/C=N/NC(=S)Nc2ccccc2)cc1 0.656 µM, Cc1ccccc1/C(N)=N/OC(=O)/C=C/c1ccccc1 5.21 µM, COc1ccc(C(=O)O/N=C(\N)c2ccccc2)cc1OC 2.07 µM
